Shown is part of a subset that was picked to be rich in hits.
HT1080NT lethal: kills 2HG-producing HT-1080-NT fibrosarcoma cells. Potency, µM (titrated, usually from 46.1 µM), inactives show at the top dose activity, negative = less viability, hits mostly cytotoxic. HT-1080-NT fibrosarcoma viability, CellTiter-Glo ATP luminescence, 48 h. 1.6% of 360,000 active;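 note: NT is the 2HG producing partner of a matched IDH1 knockdown line; potency is the fitted concentration of half-maximal effect; 0% = DMSO-treated cells and -100% = media-only wells without cells; nearly all actives have a fitted effect of over 55% in size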
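Fibrosarcoma NT cells, 750 per well in 5% FBS RPMI, were exposed to compound for 48 hours. Viability: CellTiter-Glo luminescence.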
IL1B secr inh: inhibitors of inflammasome signaling (IL-1 beta secretion); AID 743279; THP-1 LPS/ATP IL-1B secretion, AlphaLISA, 16 h; active compounds read low; activity change, % at 57.5 µM; 4.7% of 360,000 active; in the data active = activity change below about -50%; inconclusive = mostly about -30% to -49%
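THP-1 cells pretreated 1 hr with compounds (up to 57.5 uM final), then stimulated with LPS (250 ng/mL final) plus ATP (1.25 mM final); secreted IL-1B measured by AlphaLISA after 16 hr, decreased signal indicating inhibition.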
DT40 TDP1 no CPT: qHTS for Inhibitors of human tyrosyl-DNA phosphodiesterase 1 (TDP1): qHTS in cells in absence of CPT; DT40 Tdp1-/- hTDP1 cells, no CPT, ATP luminescence, 48 h; Potency, µM (series often up to 46.2 µM), inactives show at the highest dose activity change, negative = growth inhibition, hits mostly inhibitors; 15% of 420,000 active; AID 686978, 2013; note: potency is the fitted concentration of half-maximal effect; nearly all actives have a fitted effect of over 55% in size
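Stably hTDP1-transfected Tdp1-null chicken DT40 cells were treated with library compounds minus camptothecin and grown for at least 48 hr at 37 °C, after which cellular ATP was quantified by luminescence.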
HT1080 IDH1KD tx: kills HT-1080 cells with IDH1 knockdown; HT-1080 IDH1 knockdown viability, ATP luminescence, 48 h; Potency, µM (titrated, usually from 46.1 µM), for inactives: at the highest dose activity, negative = toxicity, actives largely listed as cytotoxic; 2% of 360,000 active;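 note: potency is the fitted concentration of half-maximal effect; 0% = DMSO wells and -100% = cell-free medium wells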
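After a 2 h attachment period, IDH1KD HT-1080 cells took pin-transferred compound for 48 h at 37 °C; ATP-based luminescence after 10 min room-temperature reagent incubation reported viability.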
12-LOX inh: blocks human arachidonate 12S-lipoxygenase. purified 12hLO, xylenol orange hydroperoxide absorbance. Potency, µM (series often up to 108 µM), for inactives: at the highest dose activity change, negative = inhibition, hits mostly inhibitors. 1.1% of 580,000 active. AID 1671190; note: potency is the fitted concentration of half-maximal effect
Target sequence (P18054 whole entry, looked up): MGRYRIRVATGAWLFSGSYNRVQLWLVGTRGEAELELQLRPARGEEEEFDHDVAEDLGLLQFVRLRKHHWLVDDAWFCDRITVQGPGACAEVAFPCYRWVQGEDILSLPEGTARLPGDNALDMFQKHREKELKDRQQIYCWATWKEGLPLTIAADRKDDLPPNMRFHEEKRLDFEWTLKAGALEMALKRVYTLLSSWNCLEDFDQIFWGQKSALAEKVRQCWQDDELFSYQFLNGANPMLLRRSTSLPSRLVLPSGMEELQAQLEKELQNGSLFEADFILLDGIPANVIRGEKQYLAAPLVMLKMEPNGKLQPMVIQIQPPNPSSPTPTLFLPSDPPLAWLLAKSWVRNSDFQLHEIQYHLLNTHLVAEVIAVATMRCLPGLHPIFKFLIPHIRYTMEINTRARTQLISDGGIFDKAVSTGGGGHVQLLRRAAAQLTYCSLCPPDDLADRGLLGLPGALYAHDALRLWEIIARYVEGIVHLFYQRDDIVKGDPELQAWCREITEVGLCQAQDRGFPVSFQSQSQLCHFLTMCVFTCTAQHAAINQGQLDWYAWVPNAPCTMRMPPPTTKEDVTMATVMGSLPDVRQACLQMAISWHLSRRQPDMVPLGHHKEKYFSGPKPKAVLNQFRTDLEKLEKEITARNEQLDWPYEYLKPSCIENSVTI
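Purified human 12hLO at 150 nM in 25 mM Hepes, 0.01% Triton X-100, pH 7.0, preincubated 15 min at room temperature with compound. Reaction started with 40 uM arachidonic acid, 30 min at room temperature. Hydroperoxide measured by Fe-xylenol orange, 573/405 nm absorbance ratio.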
DT40 TDP1 CPT: DT40-hTDP1 cell growth loss with CPT | chicken DT40 Tdp1-/-;hTDP1 cells + 20 nM CPT, ATP luminescence, 48 h | Potency, µM (series often up to 46.2 µM), for the others: top-dose activity change, negative = growth inhibition, actives largely listed as inhibitors | 12% of 420,000 active | AID 686979; note: potency is the fitted concentration of half-maximal effect; nearly all actives have a fitted effect of over 55% in size
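Cell growth measured by CellTiter-Glo luminescence after a minimum 48 h, 37 C compound exposure with 20 nM CPT in Tdp1-knockout DT40 cells stably expressing hTDP1, seeded 400/well; qHTS titration format.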
Numbers without * were called inactive; ? = inconclusive; / = no result given; [ ] = another dose, or the depositor's remark. Unless noted, calls come from the whole dose curve; as a rule, active = well fitted curve in the direction sought with a large enough effect; inconclusive = small, poorly fitted or top-dose-only effect, or another doubt; inactive = no such curve, though single readings can be large; an effect the other way counts as inactive or inconclusive. Unless noted, % is set by controls: 0 for no effect and ±100 for the full control effect.

SMILES	HT1080NT lethal	IL1B secr inh	DT40 TDP1 no CPT	HT1080 IDH1KD tx	12-LOX inh	DT40 TDP1 CPT
COc1ncc2nc(-c3cccs3)c(=O)n(-c3ccccc3)c2n1	/	/	-3.1%	/	0.0%	9.4%
CCOc1ccc(Nc2nc(N)c([N+](=O)[O-])c(N3CCN(CC)CC3)n2)cc1	-24.3%	-25.9	-18.3%	-13.2%	?	?
Cc1ccc(C(C[N+](=O)[O-])n2nc(C)cc2C)cc1 (configuration not stated)	4.5%	-0.9	2.59µM*	1.0%	0.0%	2.06µM*
CCOc1ccc(CCNc2nc3ccc(C)cc3n3cnnc23)cc1OCC	17.4%	52.0	16.4µM*	-6.8%	60.9%	?
COc1ccc(Cn2c(=O)sc3ccccc3c2=O)cc1	2.8%	12.9	-22.8%	6.1%	0.8%	1.4%
CN(Cc1c(F)cccc1Cl)C(=O)c1ccc(NC(=O)CC2SC(N3CCCC3)=NC2=O)cc1 (configuration not stated)	-0.6%	-11.0	18.4µM*	0.0%	-1.8%	?
Cc1cccn2c(/C=N/OCc3ccc(F)cc3)c(-c3ccc(Cl)cc3)nc12	5.5%	8.2	?	5.4%	1.3%	?
CC(=O)Nc1cccc(NC(=O)c2cc3c(=O)n4cccc(C)c4nc3n2C)c1	/	/	?	/	0.0%	-29.4%
Cn1c(=O)c2c(-c3ccccc3)n(C3CCCCC3)cc2n(C)c1=O	6.3%	-13.2	9.2µM*	17.1%	?	18.4µM*
CC(=O)Nc1ccc(S(=O)(=O)NNC(=O)c2ccc([N+](=O)[O-])cc2)cc1	0.5%	84.7	23.3%	-1.5%	?	-4.2%
O=C(COC(=O)C1C=CCCC1)c1ccc([N+](=O)[O-])cc1 (configuration not stated)	/	/	/	/	-11.5%	/
COc1ccc(NC(=S)N2CCN(C(c3ccccc3)c3ccccc3)CC2)cc1OC	8.0%	0.0	-27.1%	-4.6%	-12.8%	-27.4%
COc1ccc(Cc2c(-c3ccc(C#N)cc3)nc3c(Cl)cc(C(F)(F)F)cn23)c(C)c1	-0.3%	0.0	18.4µM*	-13.8%	?	?
COc1cccc(N2CCN(C(=O)C(CCSC)NS(=O)(=O)c3ccc4c(c3)oc(=O)n4C)CC2)c1 (configuration not stated)	/	/	-17.9%	/	-11.2%	-21.6%
Cc1ccccc1N(C(=O)c1snc(C(N)=O)c1N)C(C(=O)NCc1ccccc1)c1ccc(O)cc1 (configuration not stated)	?	-100.0*	25.9µM*	?	?	23.1µM*
CC(C)OC(=S)N/C(=N\S(=O)(=O)c1ccccc1)c1ccccc1	7.08µM*	11.2	-0.7%	8.91µM*	-14.0%	7.0%
O=C(Nc1ccc(Cl)cc1)c1cc(S(=O)(=O)N2CCc3ccccc32)ccc1F	/	/	18.4µM*	/	?	18.4µM*
CN(Cc1cccn1C)C(=O)C1CC1	/	/	/	/	42.6%[176 µM]	/
CCc1nc2c(OCc3c(C)noc3C)cccn2c1N(C=O)Cc1ccc(OC)cc1	0.7%	5.7	14.6µM*	0.0%	-16.3%	23.1µM*
COc1cccc(C(=O)COC(=O)C2CC(=O)N(c3cc(C)ccc3C)C2)c1 (configuration not stated)	/	/	/	/	10.7%	/
Cc1n[nH]c(C)c1CCC(=O)NCC1CCN(c2cc(-c3ccc(F)cc3)[nH]n2)CC1	/	/	/	/	70.9%	/
CCCNC(=O)c1ccc(-c2nc3ccccc3s2)s1	-8.3%	-10.2	10.3µM*	-3.8%	0.0%	?
Cc1cc(C)n(CC(=O)N2CCCC(N3CCN(c4cccc(C(F)(F)F)c4)CC3)C2)n1 (configuration not stated)	-0.4%	-9.6	?	-1.7%	9.8%	?

Assay outcomes deposited in PubChem by National Center for Advancing Translational Sciences (NCATS).
